# The panel holds about 79,000 compounds, 15% with a hit somewhere; the sample as a whole holds those more often. A number with no mark means an inactive call. The source made the active and inactive calls. Rule as the data show it: active = growth inhibition above about 70%; inactive = the rest.
# Experiments:
# [1] = NCI Yeast Anticancer Drug Screen. Data for the wt2 strain (AID 169);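 also: 0% = growth of vehicle-treated yeast cultures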; conditions: S. cerevisiae wt2 strain growth inhibition, stronger effect = higher value
# Outline: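 Genetically defined yeast strains from a DNA-repair/cell-cycle panel were used. Compound-exposed yeast growth was measured, and the inhibition was calculated relative to vehicle treatment.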
# [2] = NCI Yeast Anticancer Drug Screen. Data for the mlh1 strain (AID 171);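 also: 0% = growth of vehicle-treated control cultures of the same strain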; conditions: S. cerevisiae mlh1 strain growth inhibition, stronger effect = higher value
# Outline: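 Here the genetically defined yeast mutant is grown with each compound, and the extent to which its growth falls below that of vehicle-exposed cells is reported.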
# [3] = NCI Yeast Anticancer Drug Screen. Data for the sgs1 strain (AID 173);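 also: 0% = growth of vehicle-only control cultures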; conditions: S. cerevisiae sgs1 mutant, stronger effect = higher value
# Outline: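 Relative growth inhibition, referenced to vehicle, was determined in a yeast strain with a defined alteration affecting DNA damage repair or cell cycle control after compound exposure.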
# [4] = NCI Yeast Anticancer Drug Screen. Data for the mlh1 rad18 strain (AID 175); conditions: S. cerevisiae mlh1 rad18 strain growth inhibition, stronger effect = higher value
# Outline: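 In this whole-cell yeast screen, a strain with altered DNA damage repair is challenged with compound, and its growth is measured against matched vehicle-treated controls.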
# [5] = NCI Yeast Anticancer Drug Screen. Data for the rad18 strain (AID 177); conditions: S. cerevisiae rad18 mutant growth inhibition, stronger effect = higher value
# Outline: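 Screen uses a yeast strain with a defined lesion in DNA damage repair; compound effect is read as loss of growth compared to untreated vehicle cultures.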
# [6] = NCI Yeast Anticancer Drug Screen. Data for the rad52 strain (AID 147);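 also: 0% = growth of vehicle-treated control cultures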; conditions: S. cerevisiae rad52 mutant growth inhibition, stronger effect = higher value
# Outline: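 Measured: yeast growth inhibition. System: strain with a defined DNA damage repair alteration. Reference: vehicle-treated control cultures.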
# [7] = NCI Yeast Anticancer Drug Screen. Data for the wt1 strain (AID 149);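 also: 0% = growth of vehicle-treated wt1 cultures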; conditions: S. cerevisiae wt1 strain (SPY 50644) growth inhibition, stronger effect = higher value
# Outline: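 The wt1 strain was treated with compounds, and growth was compared with vehicle-treated cultures to give inhibition.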
# [8] = NCI Yeast Anticancer Drug Screen. Data for the rad50EPP+ strain (AID 151);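 also: 0% = growth of vehicle-treated control cultures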; conditions: S. cerevisiae rad50 mutant strain, stronger effect = higher value
# Outline: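 One strain with a rad50 alteration (rad50EPP+) was compound-treated, its growth then compared to that of vehicle controls.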
# [9] = NCI Yeast Anticancer Drug Screen. Data for the mgt1 strain (AID 153); conditions: S. cerevisiae mgt1 mutant growth inhibition, stronger effect = higher value
# Outline: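 After exposure of the mgt1 yeast mutant to compound, growth was measured and reported as inhibition compared with vehicle controls.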
# [10] = NCI Yeast Anticancer Drug Screen. Data for the rad50 strain (AID 155);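 also: 0% = growth of vehicle-only cultures of the same strain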; conditions: S. cerevisiae rad50 strain growth inhibition, stronger effect = higher value
# Outline: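 Cells are treated with compound, grown, and their growth is then scored against vehicle-only cultures of the same repair-deficient yeast strain.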
# [11] = NCI Yeast Anticancer Drug Screen. Data for the mec2-1 strain (AID 157); conditions: S. cerevisiae mec2-1 strain, stronger effect = higher value
# Outline: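 Test agents were screened against the mec2-1 yeast strain, with defined DNA repair or cell cycle alteration. Growth was scored as inhibition against vehicle-only controls.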
# [12] = NCI Yeast Anticancer Drug Screen. Data for the rad14 strain (AID 159);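 also: 0% = growth of vehicle-treated control cultures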; conditions: S. cerevisiae rad14 strain growth inhibition, stronger effect = higher value
# Outline: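 Readout: yeast growth inhibition, referenced to vehicle-only cultures. Strain bears a defined alteration in DNA damage repair.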
# [13] = NCI Yeast Anticancer Drug Screen. Data for the sgs1 mgt1 strain (AID 161);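 also: 0% = growth of cultures given vehicle only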; conditions: S. cerevisiae sgs1 mgt1 strain, stronger effect = higher value
# Outline: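 Genetically altered yeast, compound exposure, growth inhibition relative to vehicle.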
# [14] = NCI Yeast Anticancer Drug Screen. Data for the CLN2oe strain (AID 163);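 also: 0% = growth of vehicle-only control cultures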; conditions: S. cerevisiae CLN2oe strain, stronger effect = higher value
# Outline: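 Here, growth inhibition in a cell-cycle-altered yeast strain after compound exposure was quantified against vehicle control growth.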
# [15] = NCI Yeast Anticancer Drug Screen. Data for the cln2 rad14 strain (AID 165);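 also: 0% = growth equal to vehicle treated cultures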; conditions: S. cerevisiae cln2 rad14 strain, stronger effect = higher value
# Outline: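 Growth of compound-exposed yeast (cln2 rad14 genotype) measured and expressed as inhibition relative to vehicle.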
# [16] = NCI Yeast Anticancer Drug Screen. Data for the bub3 strain (AID 167); conditions: S. cerevisiae bub3 mutant strain, stronger effect = higher value
# Outline: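 Part of a panel of yeast mutants defective in DNA damage repair or cell cycle regulation. Each strain is grown with compound, and inhibition is calculated relative to solvent-treated cultures.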
# [17] = at 5.0 µM (retest, dose inferred, filed as 0.5)
# [18] = at 50.0 µM (retest, dose inferred, filed as 5.0)
smiles,measurement,setting,value
O=C(NC(=S)Nc1ccccn1)c1ccccc1,growth inhibition,[1]; at 1.2 µM,-32%
same,growth inhibition,[1]; at 3.7 µM,-32%
same,growth inhibition,[1]; at 11.0 µM,-38%
same,growth inhibition,[1]; at 33.0 µM,-27%
same,growth inhibition,[1]; at 100.0 µM,-20%
same,growth inhibition,[2]; at 1.2 µM,-38%
same,growth inhibition,[2]; at 3.7 µM,-34%
same,growth inhibition,[2]; at 11.0 µM,-26%
same,growth inhibition,[2]; at 33.0 µM,-40%
same,growth inhibition,[2]; at 100.0 µM,-37%
same,growth inhibition,[3]; at 1.2 µM,-54%
same,growth inhibition,[3]; at 3.7 µM,-71%
same,growth inhibition,[3]; at 11.0 µM,-47%
same,growth inhibition,[3]; at 33.0 µM,-36%
same,growth inhibition,[3]; at 100.0 µM,-31%
same,growth inhibition,[4]; [17],100% (active)
same,growth inhibition,[4]; [18],100% (active)
same,growth inhibition,[4]; at 50.0 µM,19.2%
same,growth inhibition,[5]; at 1.2 µM,-60%
same,growth inhibition,[5]; at 3.7 µM,-56%
same,growth inhibition,[5]; at 11.0 µM,-29%
same,growth inhibition,[5]; at 33.0 µM,-38%
same,growth inhibition,[5]; at 100.0 µM,-43%
O=C1C=CC(=O)N1c1ccc(N2C(=O)C=CC2=O)cc1,growth inhibition,[6]; at 1.2 µM,43%
same,growth inhibition,[6]; at 3.7 µM,93% (active)
same,growth inhibition,[6]; at 11.0 µM,100% (active)
same,growth inhibition,[6]; at 33.0 µM,100% (active)
same,growth inhibition,[6]; at 100.0 µM,99% (active)
same,growth inhibition,[7]; at 1.2 µM,33%
same,growth inhibition,[7]; at 3.7 µM,95% (active)
same,growth inhibition,[7]; at 11.0 µM,100% (active)
same,growth inhibition,[7]; at 33.0 µM,100% (active)
same,growth inhibition,[7]; at 100.0 µM,98% (active)
same,growth inhibition,[8]; at 1.2 µM,3%
same,growth inhibition,[8]; at 3.7 µM,49%
same,growth inhibition,[8]; at 11.0 µM,85% (active)
same,growth inhibition,[8]; at 33.0 µM,99% (active)
same,growth inhibition,[8]; at 100.0 µM,99% (active)
same,growth inhibition,[9]; at 1.2 µM,60%
same,growth inhibition,[9]; at 3.7 µM,102% (active)
same,growth inhibition,[9]; at 11.0 µM,100% (active)
same,growth inhibition,[9]; at 33.0 µM,100% (active)
same,growth inhibition,[9]; at 100.0 µM,98% (active)
same,growth inhibition,[10]; at 1.2 µM,32%
same,growth inhibition,[10]; at 3.7 µM,97% (active)
same,growth inhibition,[10]; [17],44%
same,growth inhibition,[10]; at 11.0 µM,100% (active)
same,growth inhibition,[10]; at 33.0 µM,100% (active)
same,growth inhibition,[10]; [18],73% (active)
same,growth inhibition,[10]; at 50.0 µM,92.2% (active)
same,growth inhibition,[10]; at 100.0 µM,99% (active)
same,growth inhibition,[11]; at 1.2 µM,46%
same,growth inhibition,[11]; at 3.7 µM,101% (active)
same,growth inhibition,[11]; [17],39%
same,growth inhibition,[11]; at 11.0 µM,100% (active)
same,growth inhibition,[11]; at 33.0 µM,100% (active)
same,growth inhibition,[11]; [18],82% (active)
same,growth inhibition,[11]; at 50.0 µM,94.4% (active)
same,growth inhibition,[11]; at 100.0 µM,99% (active)
same,growth inhibition,[12]; at 1.2 µM,17%
same,growth inhibition,[12]; at 3.7 µM,101% (active)
same,growth inhibition,[12]; at 11.0 µM,100% (active)
same,growth inhibition,[12]; at 33.0 µM,100% (active)
same,growth inhibition,[12]; at 100.0 µM,99% (active)
same,growth inhibition,[13]; [17],-16%
same,growth inhibition,[13]; [18],100% (active)
same,growth inhibition,[13]; at 50.0 µM,93.5% (active)
same,growth inhibition,[14]; at 1.2 µM,35%
same,growth inhibition,[14]; at 3.7 µM,59%
same,growth inhibition,[14]; at 11.0 µM,99% (active)
same,growth inhibition,[14]; at 33.0 µM,99% (active)
same,growth inhibition,[14]; at 100.0 µM,99% (active)
same,growth inhibition,[15]; [17],47%
same,growth inhibition,[15]; [18],100% (active)
same,growth inhibition,[15]; at 50.0 µM,92.3% (active)
same,growth inhibition,[16]; at 1.2 µM,48%
same,growth inhibition,[16]; at 3.7 µM,96% (active)
same,growth inhibition,[16]; [17],19%
same,growth inhibition,[16]; at 11.0 µM,100% (active)
same,growth inhibition,[16]; at 33.0 µM,100% (active)
same,growth inhibition,[16]; [18],99% (active)
same,growth inhibition,[16]; at 50.0 µM,92.8% (active)
same,growth inhibition,[16]; at 100.0 µM,99% (active)
same,growth inhibition,[1]; at 1.2 µM,9%
same,growth inhibition,[1]; at 3.7 µM,91% (active)
same,growth inhibition,[1]; at 11.0 µM,99% (active)
same,growth inhibition,[1]; at 33.0 µM,100% (active)
same,growth inhibition,[1]; at 100.0 µM,98% (active)
same,growth inhibition,[3]; at 1.2 µM,41%
same,growth inhibition,[3]; at 3.7 µM,99% (active)
same,growth inhibition,[3]; at 11.0 µM,99% (active)
same,growth inhibition,[3]; at 33.0 µM,100% (active)
same,growth inhibition,[3]; at 100.0 µM,99% (active)
same,growth inhibition,[4]; [17],37%
same,growth inhibition,[4]; [18],75% (active)
same,growth inhibition,[4]; at 50.0 µM,92.5% (active)

# Reference: PubChem BioAssay (NCI)
